# From PubChem BioAssay
# Sampled rows, rich in hits. Any-hit rate of the full collection: about 8.5%.
# RGS12 GoLoco inh: inhibitors of human Gai1-RGS12 GoLoco interaction (red fluorophore) | Potency, µM (top dose mostly 61.6 µM), for the others: top-dose activity, negative = inhibition, hits mostly inhibitors | 0.44% of 230,000 active | Gai1:RGS12 GoLoco peptide FP, rhodamine, 10 min | P63096; active = well fitted inhibition curve with a large enough effect, not every such curve was filed as active; inactive = no such curve, though single readings can be large or run the other way; note: potency is the fitted concentration of half-maximal effect; nearly all actives have a fitted effect of over 30% in size
# Target sequence (P63096 whole entry, looked up): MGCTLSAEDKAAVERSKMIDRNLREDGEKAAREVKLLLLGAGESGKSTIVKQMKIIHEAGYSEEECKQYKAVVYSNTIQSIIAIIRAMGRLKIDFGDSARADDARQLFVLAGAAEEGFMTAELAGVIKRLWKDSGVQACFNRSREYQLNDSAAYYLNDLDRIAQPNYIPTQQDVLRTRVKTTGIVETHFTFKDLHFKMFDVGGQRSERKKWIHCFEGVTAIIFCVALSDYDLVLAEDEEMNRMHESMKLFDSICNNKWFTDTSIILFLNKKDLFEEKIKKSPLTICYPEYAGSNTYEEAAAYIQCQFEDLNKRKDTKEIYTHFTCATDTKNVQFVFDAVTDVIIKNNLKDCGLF
# FBPA coupling cs: counter-screen for Giardia aldolase inhibitors: coupling enzyme system; coupling enzyme system counterscreen, AmpLite Red fluorescence; 0.67% of 290,000 active; activity change, negative = inhibition, % at 58.2 µM, hits read low; in the data active = activity change below about -30%
#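 Counterscreen of the coupled detection system alone, without aldolase: glyceraldehyde-3-phosphate coupling enzymes plus AmpLite Red readout. Compounds at 57.5 uM final, 10 min RT preincubation, 20 min RT reaction, fluorescence 525/598 nm.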
# ALDH1A1 block: ALDH1A1 (human) enzyme inhibition; Purified ALDH1A1, NADH fluorescence, propionaldehyde substrate; Potency, µM (series often up to 75.3 µM), for inactives: at the top dose activity, negative = inhibition, usual class: inhibitors; P00352; AID 1030; 7.3% of 220,000 active;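 note: potency is the fitted concentration of half-maximal effect; plate controls were no enzyme wells and a reference inhibitor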
# NPSR antag: blocks cAMP signaling of the human neuropeptide S receptor | Q6W5P4 | CHO-NPSR cells, cAMP TR-FRET, antagonist mode | Potency, µM (highest dose often 38.3 µM), for inactives: at the highest dose activity change, negative = inhibition, hits mostly inhibitors | 1% of 220,000 active | AID 1461; active = well fitted curve in the direction sought with a large enough effect; inconclusive = small, poorly fitted or top-dose-only effect, or another doubt; inactive = no such curve, though single readings can be large; an effect the other way counts as inactive or inconclusive; note: potency is the fitted concentration of half-maximal effect; nearly all actives have a fitted effect of over 50% in size
# KDM4E inh: blocks human JMJD2E demethylase activity; 1.6% of 230,000 active; JMJD2E catalytic domain, FDH-coupled NADH fluorescence (FDH is formaldehyde dehydrogenase); B2RXH2; Potency, µM (titrated, usually from 57.1 µM), for the others: top-dose activity change, negative = inhibition, most hits filed as inhibitors; AID 2147;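 note: potency is the fitted concentration of half-maximal effect; 0% = wells with enzyme and -100% = buffer wells without enzyme; nearly all actives have a fitted effect of over 50% in size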
# Sfp PPTase inh: inhibitors of Bacillus subtilis Sfp phosphopantetheinyl transferase. Biochemical Sfp PPTase activity, qHTS. Potency, µM, without a hit: largest response in the series, negative = inhibition, usual class: inhibitors. 3.5% of 310,000 active. AID 1490; active = well fitted curve in the direction sought with a large enough effect; inconclusive = small, poorly fitted or top-dose-only effect, or another doubt; inactive = no such curve, though single readings can be large; an effect the other way counts as inactive or inconclusive;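 note: the enzyme is Sfp with the accession as filed and its product quenches rhodamine fluorescence; potency is the fitted concentration of half-maximal effect; 0% = enzyme reaction without inhibitor and -100% = no enzyme wells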
#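 Fluorescence-quenching assay: 15 nM Sfp-PPTase preincubated 15 min at room temperature with compound, then 5 uM rhodamine-CoA and 12.5 uM BHQ-2-labelled YbbR peptide added. Fluorescence (ex 525/em 598 nm) read at start and after 30 min; difference gives rate.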
# Starred values were filed as active, the others as inactive; ? = inconclusive; / = no result given; [ ] = remark or other dose. Unless noted, calls come from the whole dose curve; as a rule, active = well fitted inhibition curve with a large enough effect (not every such curve was filed as active); inconclusive = small, poorly fitted or top-dose-only effect, or another doubt; inactive = no such curve, though single readings can be large or run the other way. Unless noted, % is set by controls: 0 for no effect and ±100 for the full control effect.
SMILES,RGS12 GoLoco inh,FBPA coupling cs,ALDH1A1 block,NPSR antag,KDM4E inh,Sfp PPTase inh
CCn1cnc2c(cnn2-c2ccccc2)c1=O,-2%,-1,-12%,6%[46.1 µM],-12%,7%
O=C(CSc1nnc2sc3ccccc3n12)c1ccco1,13%,-1,16µM*,-6%[46.1 µM],-2%,-6%
CCN1CCCc2cc(CN(CCN3CCOCC3)C(=S)Nc3cccc(C)c3)ccc21,9%,-1,7.9µM*,-54%,?,15%
CCOC(=O)CSc1cn2c(n1)CCC2,-10%,1,1%,7%[46.1 µM],0%,40µM*
Cc1ccc(CN(Cc2ccco2)C(=S)NCC(=O)NC2CC2)cc1,4%,0,?,4%,1%,50µM*
CCCCNC(=O)c1cn(CC)c2ccc(S(=O)(=O)N3CCCC3)cc2c1=O,/,1,/,/,/,13%
CCN1CCCc2cc(CN(CCN3CCOCC3)C(=S)Nc3ccccc3C)ccc21,-2%,-1,22µM*,-46%,?,2%
COC(=O)c1c(-c2c(Cl)cccc2Cl)noc1C(=O)NN,-20%,-3,?,-15%,15%,-10%
COCc1c(C(=O)OCC(=O)NCCN2C(=O)CSC2=O)oc2ccccc12,-1%,4,-2%,8%,?,1%
CCCCCCCn1ccc(=N)cc1,16µM*,1,1%,0%[46.1 µM],-11%,10%
O=C(c1ccccc1)C(Sc1ncn[nH]1)c1ccccc1 (stereo not drawn),7%,-6,?,-16%[46.1 µM],?,79µM*
O=C1OCCC/C1=C\c1ccc2c(c1)OCO2,12%,1,/,5%,19%,-10%
O=S(=O)(c1ccccc1)N(C1=NCCS1)S(=O)(=O)c1ccccc1,-19%,-5,8.9µM*,-16%[46.1 µM],4%,-7%
Cc1c(Cc2ccc3c(c2)OCO3)sc(NC(=O)c2ccc3ccccc3c2)c1C(N)=O,0%,0,?,-56%,-25%,13µM*
CC1=CC(C)C2C(=O)N(c3ccccc3)NC(=O)C2C1 (stereo not drawn),-3%,3,7%,11%,12%,18%
O=C(NCc1ccco1)C1CCCN(S(=O)(=O)c2ccc(-n3cnnn3)cc2)C1 (stereo not drawn),-4%,1,25µM*,9%[46.1 µM],?,40µM*
C#CCn1c(=NC(=O)c2cccs2)sc2cccc(OC)c21,15%,0,?,-25%[46.1 µM],?,79µM*
Nc1nc(SCC(=O)c2ccc(Br)cc2)c2[nH]cnc2n1,-3%[14.2 µM],/,8%[13.5 µM],/,/,/
O=C(CN1C(=O)CSc2ncccc21)Nc1ccccc1F,/,-12,/,/,/,23%
CCCCOc1ccccc1NC(=O)CC1Nc2ccccc2NC1=O (stereo not drawn),17%,0,14µM*,-41%[46.1 µM],?,-4%
CCOc1ccc(NS(=O)(=O)c2c(C)nc3sc(CC)nn3c2=O)cc1,/,0,/,/,/,-2%
C/C(=N\NC(=O)C(N)=O)c1cccc([N+](=O)[O-])c1,4%,-2,1%,8%,51%,-20%
Cc1ccccc1C(=O)N/N=C/c1ccccn1,9%,2,-5%,22%,?,71µM*
N#[N+]c1ccc(Nc2ccccc2)cc1,0%[14.2 µM],/,-1%[13.5 µM],/,/,/
COc1ccc(N2C(=O)[C@@H]3C(c4cccnc4)=NO[C@@H]3C2=O)cc1,-4%,-3,/,7%,-14%,79µM*
Cc1ccc(N(Cc2ccccc2)C(=O)c2cccc(F)c2)cc1,/,/,/,/,/,14%
COC(=O)C1=C(COc2ccc(C=O)cc2OC)NC(=O)NC1c1cc(C)ccc1C (stereo not drawn),12%,-2,6.3µM*,-3%,-6%,-14%
CC(=O)c1sc(-c2ccccc2)cc1N,7%,-2,-8%,18%,?,8%
